# Assay results as given in PubChem BioAssay (NCATS).
# Several values for one entry are separate records, joined by “and”; a condition that tells them apart may be missing. Equal values may be shown once. Inconclusive results are not listed. Activity calls are given as the source filed them. Calls follow the shape of the dose curve; as a rule, active = well fitted inhibition curve with a large enough effect; inconclusive = small, poorly fitted or top-dose-only effect; inactive = no such curve, though single readings can be large or run the other way.
# Tested on: not listed separately
# Experiment: Primary qHTS for inhibitors of nuclear receptor binding SET domain protein 2 (NSD2) in an RCH-ACV wild type WT cells (2C) (AID 1645877); also: nearly all actives have a fitted effect of over 70% in size; also: potency is read from the fitted curve at half-maximal effect
# Conditions: RCH-ACV (leukaemia line) NSD2 WT (2C) viability, CellTiter-Glo, 72 h; series mostly up to 44.9 µM
row,Structure (SMILES),Potency
1,O=C(c1ccccc1)c1ccc2nc(NC(=O)c3csc(C4CCN(c5ncnc6ccsc56)CC4)n3)[nH]c2c1,4.59 µM (active)
2,COc1cccc(-c2cc(NCc3ccc4c(c3)OCO4)nc(N)n2)c1,0.163 µM (active)
3,Cn1ncnc1COc1nn2c(-c3cc(F)ccc3F)nnc2cc1C(C)(C)C,1.03 µM (active)
4,COCCOc1ccc(N2CCN(CCn3ncc4c3nc(N)n3nc(-c5ccco5)nc43)CC2)cc1,inactive
5,CN(CCc1ccc(Nc2ncc(-c3cccnc3)s2)cc1)Cc1ccccc1,9.16 µM (active)
6,CN(c1ccccc1CNc1nc(Nc2ccc3c(c2)CC(=O)N3)ncc1C(F)(F)F)S(C)(=O)=O,1.03 µM (active)
7,CC(C)(C)c1cc(Br)cc([C@H](CC(=O)O)NC(=O)CNC(=O)c2cc(O)cc(NC3=NCC(O)CN3)c2)c1 (some centres not stated),inactive
8,O=C(O)c1cccc(S(=O)(=O)N2CCc3ccccc3C2)c1,inactive
9,N#Cc1ccc2[nH]cc(CCCCN3CCN(c4ccc5oc(C(N)=O)cc5c4)CC3)c2c1,16.3 µM (active)
10,NC(=O)c1cnc(NCCc2ccc(O)c(Cl)c2)nc1NCc1ccccc1,1.15 µM (active)
11,COc1cc2c(NC3CCN(CC4CCCCC4)CC3)nc(N3CCCN(C(C)C)CC3)nc2cc1OCCCN1CCCCC1,2.3 µM (active) and 3.32 µM (active)
12,Cc1c[nH]c2nccc(Oc3c(F)cc(Nc4cc(Cl)nc(N)n4)cc3F)c12,0.731 µM (active)
13,CCCCCCOc1cc2c(cc1N(C)c1ncc(C(=O)O)cn1)C(C)(C)CCC2(C)C,inactive
14,CCS(=O)(=O)N1CCN(c2ccc(Nc3ncc(C(N)=O)c(NC4CC4)n3)cc2)CC1,258 nM (active) and 417 nM (active)
15,CN(C)c1nc(NC2CCC(NCCc3ccc(Br)cc3OC(F)(F)F)CC2)nc2ccccc12 (configuration not stated),2.58 µM (active)
16,CCOC(=O)c1cc(C#N)c(N2CCC(C(=O)NS(=O)(=O)Cc3ccccc3)CC2)nc1C,inactive
17,O=C(Nc1nc2ccccc2n1CCc1ccccc1)c1ccccc1,5.15 µM (active)
18,O=C(Nc1ccc(-c2ccncc2)cc1)N[C@H](CO)c1ccccc1,23 µM (active)

row,Structure (SMILES),Potency
1,CCN(CC)CCN(Cc1ccc(-c2ccc(C(F)(F)F)cc2)cc1)C(=O)Cn1c(SCc2ccc(F)cc2)nc(=O)c2c1CCC2,3.65 µM (active)
2,COc1cc2c(cc1OC)-c1[nH]nc(Nc3cccc(F)c3)c1C2,0.0578 µM (active)
3,CC(C)[C@@](C)(O)[C@@H]1CN(c2nc(-c3[nH]nc4ncccc34)c(F)cc2Cl)CCN1,4.59 µM (active)
4,COc1ccc(Oc2cc(C)c(-c3csc(NC(=O)c4ccncc4)n3)c(C)c2)cc1,0.916 µM (active)
5,CC(Oc1ccc2[nH]nc(/C=C/c3cnn(CCO)c3)c2c1)c1c(Cl)cncc1Cl (configuration not stated),0.103 µM (active)
6,CNC(=O)c1ccccc1Nc1nc(Nc2ccc(N3CCNCC3)cc2)ncc1Cl,inactive
7,Cc1ccc(-c2ccc3c(ccc4sc5c(c43)NC[C@@H](C)NC5=O)n2)cn1,16.6 µM (active)
8,COc1cc(NC(=O)Nc2cccc(CNC(=O)O[C@H]3CCOC3)c2)ccc1-c1cnco1,0.728 µM (active)
9,CCCC(=O)C1CCN(c2ncnc3c2CN(C(=O)c2ccc(-c4ccccc4)cc2)CC3)CC1,20.5 µM (active)
10,CC(Cc1cc2c(c(C(N)=O)c1)N(CCCO)CC2)NCCOc1ccccc1OCC(F)(F)F (configuration not stated),inactive
11,CNC(=O)c1ccccc1Nc1nc(Nc2ccc3c(c2OC)CCCC(N2CCN(CCO)CC2)C3)ncc1Cl (configuration not stated),7.28 µM (active)
12,CC(=O)N1CCN(C(=O)Cc2ccc(Nc3ncc(F)c(Nc4ccc(C(=O)Nc5ccccc5Cl)cc4)n3)cc2)CC1,2.05 µM (active)
13,COc1cc2nc(N3CCCC3)nc(NCCCCCN3CCCC3)c2cc1OC,5.15 µM (active)
14,CCN1CCN(Cc2ccc(NC(=O)Nc3ccc(Oc4cc(NC)ncn4)cc3)cc2C(F)(F)F)CC1,3.65 µM (active) and 2.35 µM (active)
15,CC(C)c1nc(-c2ccc(NC(=O)Nc3cccc(C(F)(F)F)c3)c3ccccc23)c2c(N)nccn12,1.45 µM (active)
16,CC(C)[C@@H](CS(=O)(=O)C(C)C)N1C(=O)[C@@](C)(CC(=O)O)C[C@H](c2cccc(Cl)c2)[C@H]1c1ccc(Cl)cc1,515 nM (active) and 662 nM (active)
17,COc1cc(O)c([C@@H](CC(=O)N2CC(C)CC(C)C2)c2ccc3c(c2)OCO3)c(OC)c1 (some centres not stated),inactive

# Biological target: Catechol O-methyltransferase (Homo sapiens) (UniProt P21964)
# Sequence (P21964 whole entry, looked up): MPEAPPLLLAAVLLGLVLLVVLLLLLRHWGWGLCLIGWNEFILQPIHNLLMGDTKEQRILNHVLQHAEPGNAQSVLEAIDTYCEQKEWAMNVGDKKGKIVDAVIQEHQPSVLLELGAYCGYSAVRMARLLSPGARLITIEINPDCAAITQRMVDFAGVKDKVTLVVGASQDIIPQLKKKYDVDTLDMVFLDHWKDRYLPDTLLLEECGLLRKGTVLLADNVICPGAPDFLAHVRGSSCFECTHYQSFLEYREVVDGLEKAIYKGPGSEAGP
# Experiment: Confirmatory Screen for Target Class Profiling of Small Molecule Inhibitors of Methyltransferases (AID 1745852)
# Conditions: MTase-Glo luminescence, SAH detection, recombinant enzyme; measured here: COMT max response; stronger effect = lower value
row,Structure (SMILES),activity
1,O=C(c1ccccc1)c1ccc2nc(NC(=O)c3csc(C4CCN(c5ncnc6ccsc56)CC4)n3)[nH]c2c1,-7.12%
2,COc1cccc(-c2cc(NCc3ccc4c(c3)OCO4)nc(N)n2)c1,-1.69%
3,CN(CCc1ccc(Nc2ncc(-c3cccnc3)s2)cc1)Cc1ccccc1,-0.695%
4,CN(c1ccccc1CNc1nc(Nc2ccc3c(c2)CC(=O)N3)ncc1C(F)(F)F)S(C)(=O)=O,-5.57%
5,N#Cc1ccc2[nH]cc(CCCCN3CCN(c4ccc5oc(C(N)=O)cc5c4)CC3)c2c1,-8.1%
6,NC(=O)c1cnc(NCCc2ccc(O)c(Cl)c2)nc1NCc1ccccc1,-29%
7,COc1cc2c(NC3CCN(CC4CCCCC4)CC3)nc(N3CCCN(C(C)C)CC3)nc2cc1OCCCN1CCCCC1,-7.99%
8,Cc1c[nH]c2nccc(Oc3c(F)cc(Nc4cc(Cl)nc(N)n4)cc3F)c12,-14.6%
9,CCS(=O)(=O)N1CCN(c2ccc(Nc3ncc(C(N)=O)c(NC4CC4)n3)cc2)CC1,-6.02%
10,CN(C)c1nc(NC2CCC(NCCc3ccc(Br)cc3OC(F)(F)F)CC2)nc2ccccc12 (configuration not stated),-10.3%
11,N#Cc1cnc2cnc(NCc3cccnc3)cc2c1Nc1ccc(F)c(Cl)c1,-10.6%
12,CCN(CC)CCN(Cc1ccc(-c2ccc(C(F)(F)F)cc2)cc1)C(=O)Cn1c(SCc2ccc(F)cc2)nc(=O)c2c1CCC2,-2.67%
13,CC(C)c1cccc2c(-c3ccccc3)cc(-c3ccc(-c4ccc(C(=O)O)cc4)[nH]3)nc12,-3.32%
14,CC(C)[C@@](C)(O)[C@@H]1CN(c2nc(-c3[nH]nc4ncccc34)c(F)cc2Cl)CCN1,-69%
15,CNC(=O)c1ccccc1Nc1nc(Nc2ccc(N3CCNCC3)cc2)ncc1Cl,-21.5%
16,COc1cc(NC(=O)Nc2cccc(CNC(=O)O[C@H]3CCOC3)c2)ccc1-c1cnco1,-5.78%
17,COc1ccc(C2(O)CCC(N3CC[C@@H](NC(=O)CNC(=O)c4cccc(C(F)(F)F)c4)C3)CC2)cn1 (some centres not stated),-5.05%
18,COc1cc2nc(N3CCCC3)nc(NCCCCCN3CCCC3)c2cc1OC,-4.52%
19,CCN1CCN(Cc2ccc(NC(=O)Nc3ccc(Oc4cc(NC)ncn4)cc3)cc2C(F)(F)F)CC1,-1.25%
20,CC(C)c1nc(-c2ccc(NC(=O)Nc3cccc(C(F)(F)F)c3)c3ccccc23)c2c(N)nccn12,-5.14%
21,CNS(=O)(=O)CC1CCC(N(C)c2ncnc3[nH]ccc23)CC1 (configuration not stated),-6.68%
22,C=C(F)c1sc(CNCCCNc2cc(=O)c3ccccc3[nH]2)c(C)c1Br,-1.13%
